What all share (assay): NCI-60 one-dose screen, 48 h (100 = growth as untreated, 0 = no growth, -100 = all killed)
One assay relates to HCT-15 colon. To be noted: 10 µM unless noted.
The test system of another assay is HT29 colon. To be noted: 10 µM unless noted.
In another assay the test system is SNB-75 CNS. Conditions: 10 µM unless noted.
A further assay deals with SNB-19 CNS. To be noted: 10 µM unless noted.
For another assay, the system named is U251 CNS. Conditions: 10 µM unless noted.
The next assay concerns PC-3 prostate. To be noted: 10 µM unless noted.
A further assay relates to SK-MEL-5 melanoma. Conditions: 10 µM unless noted.
A further assay deals with UACC-62 melanoma. Conditions: 10 µM unless noted.
A further assay relates to SK-MEL-28 melanoma. Conditions: 10 µM unless noted.
In another assay the test system is SK-MEL-2 melanoma. Conditions: 10 µM unless noted.
A further assay concerns EKVX NSCLC. Conditions: 10 µM unless noted.
The next assay has as its system SN12C renal. Conditions: 10 µM unless noted.
Another assay relates to UO-31 renal. To be noted: 10 µM unless noted.
For a further assay, the system named is TK-10 renal. To be noted: 10 µM unless noted.
A further assay deals with ACHN renal. Conditions: 10 µM unless noted.
The subject of a further assay is CAKI-1 renal. To be noted: 10 µM unless noted.
The next assay relates to A498 renal. To be noted: 10 µM unless noted.
The subject of the next assay is CCRF-CEM leukemia. Conditions: 10 µM unless noted.
Another assay has as its system MOLT-4 leukemia. To be noted: 10 µM unless noted.
The subject of the next assay is LOX IMVI melanoma. To be noted: 10 µM.

Each structure is given as a SMILES string. About 83,000 compounds went through this panel and 20% of them were active in at least one assay; those are over-represented in the sample as a whole.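 In brief: 96-well plates, 48 h treatment, single concentration, percent growth endpoint.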 A number with no mark means an inactive call. Active and inactive are the calls of the source. How the source made its calls: active means growth percent below 10; inactive means the rest.

With `C1CCc2onc(-c3noc4c3CCCCC4)c2CC1`, the growth in the assay on HCT-15 colon is 103%; with HT29 colon it was 103%; in the assay with SNB-75 CNS, 112%; in the assay on SNB-19 CNS, 98%; with U251 CNS, 107%; with PC-3 prostate, 102%. Moreover, the growth in the assay with SK-MEL-5 melanoma is 101%; in the assay on UACC-62 melanoma, 102%; with SK-MEL-28 melanoma, 112%; in the assay with SK-MEL-2 melanoma it was 120%; in the assay on EKVX NSCLC, 106%; with SN12C renal, 95.6%. Besides, the growth in the assay on UO-31 renal was 91.1%; with TK-10 renal, 108%; in the assay with ACHN renal, 113%; in the assay on CAKI-1 renal, 95.6%; in the assay on A498 renal it was 146%; in the assay with CCRF-CEM leukemia, 99.3%. The growth in the assay on MOLT-4 leukemia is 102%.

Consider `ClCC(Cl)C1CCC(Cl)C(Cl)C1` (stereo unspecified), for which the growth is 99% in the assay with HCT-15 colon; 103% with HT29 colon; 89.6% in the assay with SNB-75 CNS; 99.8% in the assay with SNB-19 CNS; 99.6% in the assay on U251 CNS; 105% in the assay on SK-MEL-5 melanoma. The growth in the assay on UACC-62 melanoma was 103%; in the assay with LOX IMVI melanoma it was 95.9%; with SK-MEL-28 melanoma, 103%; with SK-MEL-2 melanoma it was 110%; in the assay with SN12C renal it was 104%; in the assay on UO-31 renal, 86.3%. The growth in the assay on TK-10 renal was 100%; in the assay on ACHN renal it was 99.3%; in the assay on CAKI-1 renal, 97.2%; with A498 renal, 85.5%; in the assay on CCRF-CEM leukemia, 97.5%; in the assay with MOLT-4 leukemia, 105%.

Consider `Oc1ccc2ccccc2c1CN1CCOCC1`, for which the growth with HCT-15 colon was 107%; with HT29 colon, 110%; in the assay with SNB-75 CNS, 95.6%; in the assay with SNB-19 CNS it was 110%; with U251 CNS it was 110%; with SK-MEL-5 melanoma, 113%. Also, the growth in the assay with UACC-62 melanoma is 111%; in the assay on LOX IMVI melanoma, 115%; in the assay on SK-MEL-28 melanoma it was 107%; in the assay with SK-MEL-2 melanoma, 103%; in the assay with EKVX NSCLC, 113%; in the assay with SN12C renal, 107%. The growth in the assay with UO-31 renal is 74.6%; in the assay with TK-10 renal, 123%; with ACHN renal it was 103%; in the assay with CAKI-1 renal, 94.6%; in the assay on A498 renal, 112%; in the assay on CCRF-CEM leukemia it was 95.3%. In the assay with MOLT-4 leukemia, the growth is 99.6%.

For the molecule `COCC(N)=O`, the growth with HCT-15 colon was 100%; with HT29 colon, 102%; in the assay with SNB-75 CNS it was 102%; in the assay with SNB-19 CNS it was 107%; in the assay with U251 CNS, 104%; in the assay with SK-MEL-5 melanoma it was 102%. For the same molecule, the growth in the assay with UACC-62 melanoma is 109%; in the assay with LOX IMVI melanoma, 99.7%; with SK-MEL-28 melanoma it was 121%; in the assay on SK-MEL-2 melanoma it was 95.9%; in the assay on EKVX NSCLC, 109%; in the assay on SN12C renal, 108%. Further, the growth in the assay with UO-31 renal is 85.2%; with TK-10 renal it was 102%; with ACHN renal it was 102%; with CAKI-1 renal, 104%; in the assay with A498 renal, 96.6%; in the assay on MOLT-4 leukemia, 98.5%.

As to `C=COC(=O)CCOCC(CC)CCCC` (stereo unspecified), the growth in the assay on HCT-15 colon was 104%; in the assay with HT29 colon it was 104%; in the assay on SNB-75 CNS, 97.2%; with SNB-19 CNS, 104%; in the assay with U251 CNS it was 102%; in the assay on SK-MEL-5 melanoma, 107%. Further, the growth in the assay with UACC-62 melanoma is 99.5%; with LOX IMVI melanoma it was 98.8%; with SK-MEL-28 melanoma it was 113%; with SK-MEL-2 melanoma, 96.9%; in the assay with EKVX NSCLC it was 110%; in the assay with SN12C renal, 104%. The growth was 79.5% with UO-31 renal; 106% in the assay with ACHN renal; 96.5% in the assay with CAKI-1 renal; 91.9% with A498 renal; 93.9% with MOLT-4 leukemia.

On to `COc1ccc(NNS(=O)(=O)O)cc1`, for which the growth was 101% in the assay on HCT-15 colon; 99.9% in the assay with HT29 colon; 83.2% in the assay on SNB-75 CNS; 98.1% in the assay with SNB-19 CNS; 98% in the assay with U251 CNS; 102% with SK-MEL-5 melanoma. Also, the growth in the assay on UACC-62 melanoma was 96.7%; with LOX IMVI melanoma it was 99.7%; with SK-MEL-28 melanoma it was 107%; in the assay with SK-MEL-2 melanoma it was 103%; in the assay with EKVX NSCLC, 104%; with SN12C renal, 89.9%. Besides, the growth was 90.4% with UO-31 renal; 103% in the assay on TK-10 renal; 97.4% in the assay on ACHN renal; 98.5% in the assay with CAKI-1 renal; 69.5% with A498 renal; 99.2% with CCRF-CEM leukemia. In the assay on MOLT-4 leukemia, the growth is 105%.

Take `CC(=O)N=c1ccc2nc3c(cc(N)c4ccccc43)oc-2c1`: the growth in the assay on HCT-15 colon is -75.5% (active); in the assay with HT29 colon, 1.15% (active); in the assay on SNB-75 CNS, 34%; in the assay on SNB-19 CNS, -11.1% (active); in the assay on PC-3 prostate, 2.46% (active); with SK-MEL-5 melanoma, -100% (active). Moreover, the growth in the assay with UACC-62 melanoma is -61.2% (active); with LOX IMVI melanoma, -74.3% (active); in the assay on SK-MEL-28 melanoma it was -2.3% (active); in the assay with SK-MEL-2 melanoma, -42.4% (active); with EKVX NSCLC, 2.37% (active); with SN12C renal it was -72.8% (active). The growth in the assay on UO-31 renal was -43.9% (active); with TK-10 renal, 47.6%; in the assay with ACHN renal it was 32.5%; in the assay with CAKI-1 renal, -23.1% (active); in the assay with A498 renal, 80.5%; in the assay with CCRF-CEM leukemia, -11.5% (active). Moreover, the growth in the assay on MOLT-4 leukemia is -37.2% (active).

Turning to `O=C(N/N=C\c1ccc(Cl)cc1Cl)c1ccncc1`, the growth in the assay on HCT-15 colon is 102%; in the assay with HT29 colon, 90.1%; with SNB-75 CNS it was 77.4%; in the assay with SNB-19 CNS, 92.8%; in the assay with PC-3 prostate, 94%; in the assay on SK-MEL-5 melanoma, 98.9%. The growth with UACC-62 melanoma was 106%; in the assay with LOX IMVI melanoma, 85.4%; in the assay with SK-MEL-28 melanoma, 103%; with SK-MEL-2 melanoma, 94.4%; with EKVX NSCLC, 101%; with SN12C renal, 98.7%. Besides, the growth with UO-31 renal is 90.7%; with TK-10 renal it was 91.4%; with ACHN renal, 105%; with CAKI-1 renal, 99%; in the assay on A498 renal it was 95.8%; in the assay with CCRF-CEM leukemia, 99.6%. For the same molecule, in the assay with MOLT-4 leukemia, the growth is 94.5%.

Take `Cn1/c(=N\N=C\c2ccccc2OCCO)sc2ccccc21`: the growth is 82.4% in the assay with HCT-15 colon; 109% with HT29 colon; 115% in the assay on SNB-75 CNS; 96.7% in the assay with SNB-19 CNS; 100% in the assay on U251 CNS; 88% in the assay with SK-MEL-5 melanoma. Moreover, the growth in the assay on UACC-62 melanoma was 90%; in the assay on LOX IMVI melanoma, 100%; in the assay with SK-MEL-28 melanoma, 124%; with SK-MEL-2 melanoma, 104%; in the assay on SN12C renal, 102%; with UO-31 renal, 57.2%. For the same molecule, the growth is 109% with TK-10 renal; 92.5% in the assay on ACHN renal; 88.9% with CAKI-1 renal; 103% in the assay with A498 renal; 93.3% with CCRF-CEM leukemia; 62.7% in the assay with MOLT-4 leukemia.

Source of the values: PubChem BioAssay (NCI).
